# D3 antag: D3 dopamine receptor (human) antagonism. P35462. max response, negative = inhibition, %. D3R cells, DiscoveRx beta-arrestin luminescence, antagonist mode; hits give low values. AID 652054. 360,000 compounds, 2.5% hits; in the data active = max response below about -50%; inconclusive = no clear call, values can overlap the other calls; note: % is set by controls: 0 for no effect and ±100 for the full control effect
# Target sequence (P35462 whole entry, looked up): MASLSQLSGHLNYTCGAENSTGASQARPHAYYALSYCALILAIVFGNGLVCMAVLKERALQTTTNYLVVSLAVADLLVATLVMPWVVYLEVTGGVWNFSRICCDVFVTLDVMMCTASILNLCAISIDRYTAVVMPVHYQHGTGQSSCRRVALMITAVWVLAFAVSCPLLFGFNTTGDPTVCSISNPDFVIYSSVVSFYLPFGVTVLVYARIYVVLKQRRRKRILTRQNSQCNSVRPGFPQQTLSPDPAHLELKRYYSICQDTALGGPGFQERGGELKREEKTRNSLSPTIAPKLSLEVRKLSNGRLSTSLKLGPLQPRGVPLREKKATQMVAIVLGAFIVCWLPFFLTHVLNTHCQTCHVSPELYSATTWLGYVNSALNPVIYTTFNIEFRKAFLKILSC
#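 Cells expressing the human receptor were seeded at 1500 cells/well, incubated overnight at 37 degrees C in 5% CO2, then exposed to library compounds with dopamine controls for 90 minutes at 37 degrees C before luminescent detection.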
# Nrf2 activator: activates Nrf2 signaling; 410,000 compounds, 0.31% hits; AID 624171; Potency, µM (titrated, usually from 46.1 µM), for inactives: top-dose activation, actives largely listed as activators; AREc32 ARE-luciferase reporter (MCF7-derived line), luminescence, 24 h; note: potency is the fitted concentration of half-maximal effect; % of control where 0% means no effect; nearly all actives have a fitted effect of over 65% in size
#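 AREc32 cells carrying an ARE-driven firefly luciferase, 1000 cells/well in OPTI-MEM with 5% FBS, dosed after overnight attachment and incubated 24 hr at 37 deg C. Steady-Glo luminescence read after 30 min at RT.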
# D3 ag: D3 dopamine receptor (human) agonism; P35462; D3R DiscoveRx beta-arrestin cells, luminescence, 90 min; max activation, %; 410,000 compounds, 0.58% hits; AID 652048; in the data active = max activation above about 30%; note: 0% is about no effect
#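 Cells at 1500/well, incubated overnight, then treated with pinned compounds (dopamine as control) for 90 min at 37 degrees C. DiscoveRx reagent added for 30 - 60 minutes at room temperature; luminescence read.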
# Glioma ERSR ind: inducers of ER stress response in human glioma cells; U87-MG GRP78 promoter luciferase reporter, 16 h; Potency, µM, for the others: at the top dose activation, actives largely listed as activators; 420,000 compounds, 0.02% hits; AID 602332; note: potency is the fitted concentration of half-maximal effect; series mostly up to about 76 µM; % of control where 0% means no effect; nearly all actives have a fitted effect of over 35% in size
#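 Stably transfected U87-MG glioma cells carrying a GRP78-based luciferase sensor; 16 h compound incubation. Luminescence end-point read 10 min after Bright-Glo addition at room temperature.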
# Active calls of the source: *; ? = inconclusive; · = no result given; ! = not confirmed by another sample; [ ] = dose if it differs, or a comment. The list is not random: actives were taken first. Their share in the collection is about 3%. Unless noted, calls come from the whole dose curve; as a rule, active = well fitted curve in the direction sought with a large enough effect; inconclusive = small, poorly fitted or top-dose-only effect, or another doubt; inactive = no such curve, though single readings can be large; an effect the other way counts as inactive or inconclusive.
SMILES,D3 antag,Nrf2 activator,D3 ag,Glioma ERSR ind
CCOc1ccccc1CNC(=O)c1cn(-c2ccc(OC)cc2)c(=O)c2ccccc12,·,5%,-14,-1%
CN(C)c1ccc(CCC2C=Cc3ccccc32)cc1 (centres undefined),·,·,·,-2%
CCC[C@H]1COCCS(=O)(=O)N1Cc1ccc(F)cc1,·,·,·,-3%
COc1ncnc2c1ncn2CCCNCC(c1ccccc1)c1ccccc1,-20,4%,-9,-5%
Cc1cc(=O)oc2cc(OCC(=O)Nc3c(C(C)C)cccc3C(C)C)ccc12,·,1%,-1,-3%
Clc1ccc(OCCCCN2CCCCC2)cc1,-62*,0%,-25,-2%
CCN(CC)CCNC(=O)C12CC3CC(CC(C3)C1)C2,-63*,0%,-9,-4%
O=c1c2ccccc2nc2n1CC/C2=C/N1CCN(c2cccc(C(F)(F)F)c2)CC1,-91*,3%,-38,-3%
O=C(N/N=C/C1CCCCC1)c1ccccc1-n1cccc1,2,0%,36*,0%
O=C(Nc1ccon1)c1ccc(OC2CCCC2)cc1,?,3%,-20,0%
Cn1cnnc1Sc1ccc(CN2CCOc3ccc(C4=CCCCC4)cc3C2)o1,·,·,·,-5%
Cc1cc2c(cc3c(SCc4ccc(Cl)cc4)nnc(C)n32)o1,·,11%,8,-2%
COc1ccc(C2=CC(c3ccc(C)cc3)n3nnnc3N2)cc1 (centres undefined),-18,1%,32*,3%
O=C(C(O)c1ccc(Br)cc1)N1CCC(Nc2ccc3[nH]ncc3c2)CC1 (centres undefined),-81*,0%,-7,-2%
Cc1ccc(-n2c(Cc3cccn3C)nnc2SCC(=O)N2CCN(c3ccccc3)CC2)cc1,-79*,-1%,-7,-2%
Nc1[nH]c(=S)[nH]c(=O)c1N,·,·,·,-3%
Cc1nc(NC(=O)c2ccco2)sc1-c1csc(Nc2ccc(Cl)cc2)n1,57,7%,52*,2%
Cc1ccc(S(=O)(=O)c2cnc(-c3ccccc3)nc2N2CCN(C)CC2)cc1,?,0%,-15,1%
CCN(CC)C1CCN(C(=O)c2cnn(-c3nccc(-c4ccco4)n3)c2C(C)C)C1 (centres undefined),·,·,·,-4%
O=C(c1ccccc1)N1CCCCC(Sc2nnnn2-c2ccccc2)C1=O (centres undefined),-60*,-1%,-10,0%
Cc1oc2cc3oc(=O)c(CCC(=O)NCCN4CCOCC4)c(C)c3cc2c1C,9,4%,41*,5%
CCOc1ccc(NC(=O)CCN2CCN(c3ccccc3)CC2)cc1,-52*,0%,26,-3%
CSc1ccccc1OC1CCN(Cc2ccccc2)CC1,-92*,0%,-33,-2%
COc1ccc(OC)c(S(=O)(=O)ON2C(=O)c3ccccc3C2=O)c1,-97*,2%,-20,-8%
COc1ccc([C@H]2CC(=O)C=C(c3cccc4c3sc3ccccc34)C2)cc1OC,4,4%,13,-1%
SMILES,D3 antag,Nrf2 activator,D3 ag,Glioma ERSR ind
CC(C)C[C@@H](CSc1ccc(Br)cc1)N1CCN(CC(C)C)CCC1=O,-50*,11%,-43,-1%
O=C(O)c1ccc(Nc2nc3ccccc3nc2NS(=O)(=O)c2cccs2)cc1,-5,0%,5,0%
Cc1ccc(Nc2cc(C)nn2-c2nc(C)cc(C)n2)cc1,?,2%,0,-6%
CC(C)C[C@H]1COc2cc(N3CCN(Cc4ccccc4F)CC3)ccc2S(=O)(=O)N1,-66*,3%,-9,·
COc1cccc(C=NCC(C)N=Cc2cccc(OC)c2O)c1O (centres undefined),-103*,1%,-10,-5%
O=c1c(Cl)c(Nc2cccc(Cl)c2)cnn1-c1nc2ccccc2s1,6,25%,-9,-4%
COc1ccccc1/C=C/CN1CCCC(CO)(CCc2ccccc2)C1 (centres undefined),-96*,2%,-23,-3%
COc1ccc2cc(CNCc3ccccc3Cl)c(N3CCCC(CO)C3)nc2c1 (centres undefined),·,·,·,-7%
COc1ccc(-c2cc(C(F)(F)F)nc(N)n2)cc1,-4,2%,2,2%
CCCN(CCC)C(=O)Cn1nnc2sc(-c3ccccc3)cc2c1=O,·,?,1,·
Cc1ccc2c(c1)NC(=O)C(CC(=O)Nc1ccc(CN3CCC(C)CC3)cc1)O2 (centres undefined),-61*,1%,-9,0%
COc1ccc(OC)c(-c2cc(C(=O)NCc3cccs3)no2)c1,-96*,?,-27,-3%
Cn1c(=O)oc2cc(S(=O)(=O)N3CCCC(C(=O)NCCN4CCOCC4)C3)ccc21 (centres undefined),-13,-1%,-9,-5%
O=C1CC(c2ccccc2)CC2=C1CN(C1CCCCC1)CN2 (centres undefined),-79*,-1%,-3,-3%
Clc1ccc2oc(-c3ccccc3)cc(=NCCCN3CCOCC3)c2c1,-6,13µM*,-6,3%
COC(=O)c1cc(NS(=O)(=O)c2ccc3c(c2)CCC(=O)N3)cc(C(=O)OC)c1,31,0%,33*,-2%
CN1CCCN(C(=O)c2ccc(Cl)cc2)CC1,?,0%,-8,-5%
CN1CC[C@]2(CCN3CCc4c(oc5ccccc45)[C@@H]3C2)N(C)C1=O,-58*,5%,-43,-2%
O=C(CSc1oc(-c2ccco2)nc1S(=O)(=O)c1ccc(Cl)cc1)c1ccc(Cl)cc1,·,6%,-7,-4%
COc1cccc(C2NC(=S)NC3=C2CCc2ccccc23)c1 (centres undefined),-17,0%,-10,-5%
COc1cc(OC)cc(-c2c(-c3cccs3)c3cc(-c4ccc(C(N)=O)cc4)ccc3n2C)c1,71,0%,39*,1%
CCCCO,·,·,68*,-3%
Cc1ccc(NC(=S)N(CCCN2CCC(C)CC2)Cc2ccco2)cc1C,-52*,1%,-34,-4%
COC(=O)[C@]12CCC(C)(C)C[C@@H]1[C@@H]1C(=O)C=C3[C@@]4(C)C=C(C#N)C(=O)C(C)(C)[C@@H]4CC[C@@]3(C)[C@]1(C)CC2,·,·,·,-11%
Cc1ccc(OCCCCNC(C)(C)C)c([N+](=O)[O-])c1,?,0%,-16,-4%
SMILES,D3 antag,Nrf2 activator,D3 ag,Glioma ERSR ind
COc1ccccc1N(C(=O)CCl)c1cn(C(C)=O)c2ccccc12,-29,?,-4,-13%
CCCCn1nnnc1C1(C)CCC(=O)N1CCCn1ccnc1 (centres undefined),-106*,7%,-13,·
COc1ccc(CNC(=O)c2sc(=O)n(Cc3ccccc3C)c2C)cc1,-28,1%,1,2%
COc1ccc(CN2CCC(Cc3ccccc3)CC2)c(C)c1C,-19,0%[9.22 µM],-22,-3%
CC(C)c1nnc(NC(=O)c2nc(S(=O)(=O)Cc3ccccc3)ncc2Cl)s1,-64*,4%,-24,-19%
O=C(/C=C/c1ccc(O)c(O)c1)O[C@@H]1C[C@@](OC(=O)/C=C/c2ccc(O)c(O)c2)(C(=O)O)C[C@@H](O)[C@@H]1O,·,·,5,·
CC(C)NC(=O)[C@]1(C)CCC[C@@]2(C)C3CC[C@@]4(C)C[C@]3(CCC21)CC4=O (some centres undefined),6,0%,1,1%
CCOC(=O)C(=CNc1ccc2c(c1)CCN2C(C)=O)C(=O)OCC,126,4%,32*,4%
CCn1c(/C=C/c2ccc(O)cc2)nc2ccccc2c1=O,-1,9%,7,0%
